HTR5A ag = HTR5A agonists in luminescence cell assay, primary screen, counter-screen for OPRM1-OPRD1 heterodimer agonist project, full-deck HTS; 5-hydroxytryptamine receptor 5A (Homo sapiens), P47898; cell-based; activation, % at 9.3 µM; 0.61% of 340,000 active; AID 504692, 2011; in the data active means activation mostly above about 9.5%, no sharp cut-off; inactive means mostly below about 7.6%;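 further: 0% = cells with vehicle only and 100% = reference agonist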
OPRM1-OPRD1 inv = inverse agonists of MOR-DOR heterodimerization, primary screen, cell-based, luminescence. inhibition, % at 9.3 µM. Mu-type opioid receptor (Homo sapiens) + Delta-type opioid receptor (Homo sapiens), …. AID 504357, 2011. 0.21% of 340,000 active. cell-based MOR-DOR heterodimer luminescence, inverse agonism; in the data active means inhibition above about 22%, passing the limit was not always enough;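 further: 0% = cells with DMSO and 100% = wells without cells with DMSO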
Target sequence (P35372 whole entry, looked up): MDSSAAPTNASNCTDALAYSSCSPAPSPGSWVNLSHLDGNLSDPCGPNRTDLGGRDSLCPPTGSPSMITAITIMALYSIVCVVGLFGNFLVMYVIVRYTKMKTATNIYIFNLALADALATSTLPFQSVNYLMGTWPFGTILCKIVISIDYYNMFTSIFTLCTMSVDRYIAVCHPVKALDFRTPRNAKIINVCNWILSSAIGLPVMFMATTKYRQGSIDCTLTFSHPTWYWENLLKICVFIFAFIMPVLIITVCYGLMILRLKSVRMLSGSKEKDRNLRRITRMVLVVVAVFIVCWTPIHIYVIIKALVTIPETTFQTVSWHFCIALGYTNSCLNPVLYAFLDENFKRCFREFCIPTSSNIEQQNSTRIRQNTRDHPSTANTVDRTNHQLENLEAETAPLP
Target sequence (P41143 whole entry, looked up): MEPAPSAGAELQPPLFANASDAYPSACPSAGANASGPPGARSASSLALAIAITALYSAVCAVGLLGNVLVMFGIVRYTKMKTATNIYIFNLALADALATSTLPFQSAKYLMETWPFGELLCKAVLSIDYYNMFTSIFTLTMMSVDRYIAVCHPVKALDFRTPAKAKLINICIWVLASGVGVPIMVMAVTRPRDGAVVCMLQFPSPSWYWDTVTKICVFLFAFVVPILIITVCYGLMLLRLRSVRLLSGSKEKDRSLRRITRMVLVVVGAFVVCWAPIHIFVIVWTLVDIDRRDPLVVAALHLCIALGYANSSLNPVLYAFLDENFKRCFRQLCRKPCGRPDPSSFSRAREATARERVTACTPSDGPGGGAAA
OPRM1-OPRD1 ag = agonists of OPRM1-OPRD1 heterodimerization, primary screen, cell-based, luminescence; Mu-type opioid receptor (Homo sapiens) + Delta-type opioid receptor (Homo sapiens), …; cells; activation, % at 9.3 µM; 0.3% of 340,000 active; in the data active means activation above about 18%;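 further: 0% = vehicle-treated cells and 100% = reference agonist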
HTR5A inv ag = HTR5A inverse agonists in luminescence cell assay, primary screen, counter-screen for OPRM1-OPRD1 heterodimer inverse agonist project, full-deck HTS. inhibition, % at 9.3 µM. 5-hydroxytryptamine receptor 5A (Homo sapiens), P47898. HTR5A cell line, inverse agonism. 0.083% of 340,000 active; in the data active means inhibition mostly above about 23%, no sharp cut-off; inactive means mostly below about 18%;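 further: 0% = cells with DMSO and 100% = no-cell wells with DMSO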
Numbers without * were called inactive; i = inactive. Shown are actives, neighbours in structure and some others; about 1.1% of the full set was active somewhere.

SMILES	HTR5A ag	OPRM1-OPRD1 inv	OPRM1-OPRD1 ag	HTR5A inv ag
CCOC(=O)/C(=C\c1cccnc1)C(=O)c1cc(C(C)=O)c(Nc2ccccc2)s1	-7	33*	-5	24
Cn1ncc2c(O/N=C(\N)c3ccc(C(C)(C)C)cc3)ncnc21	68*	i	182*	-166
CN(CCO)c1cc(N(C)CCO)c([N+](=O)[O-])cc1[N+](=O)[O-]	12*	-1	0	-4
CC1(C)Cc2c(cnn2-c2cccc(F)c2)C(NC(=O)CSc2ccncc2)C1 (stereo not drawn)	-1	11	-3	2
Nc1nc(-c2ccccc2)cn1/N=C/c1ccccc1	11	9	-2	-6
Cc1ccc(S(=O)(=O)Nc2nc(C)c(C(=O)Nc3ccccc3)s2)cc1	1	6	-1	-2
Cc1cccc(-c2cc(C(=O)Nc3cccnc3)c3ccccc3n2)c1	0	-37	5	-12
O=C(COC(=O)c1ccc2c(=O)n3c(nc2c1)CCC3)Nc1ccccc1F	11*	1	0	-30
CCN(CC)CCNC(=O)c1cc2c(s1)-c1ccccc1SC2	13*	-21	4	-48
NC(=O)C1(N2CCCCC2)CCN(C(=O)c2cccs2)CC1	-3	16	-3	-8
COc1cc(C(=O)O)cc(NC(=O)c2ccco2)c1OC	12*	16	-3	-39
CC1(C)C(c2cccs2)=NC(c2ccccc2)N1O (stereo not drawn)	5	14	-3	-14
COc1cc(C(=O)NNC(=O)c2nn(C)c(=O)c3ccccc23)cc(OC)c1OC	4	13	-2	-18
CC(C)c1ccccc1NC(=S)NC1CCN(Cc2ccccc2)CC1	11*	-22	3	5
CCOC(=O)C1(CCc2ccccc2)CCN(Cc2ccc(O)cc2)CC1	-1	-35	7	2
COC(=O)COc1ccc(S(=O)(=O)N2CCN(c3ccccc3F)CC2)cc1C	-2	4	-1	-4
COc1cccc(-n2c(=S)sc3c(=O)n(-c4ccccc4OC)c(=S)[nH]c32)c1	8.9*	-2	0	-25
O=C(CSc1nc2ccc(NC(=O)CSc3nnnn3Cc3ccccc3)cc2s1)Nc1ccccc1	14*	-23	4	-32
Fc1ccccc1N=C1NN=C(c2ccccc2)CS1	11*	14	-3	-52
C=CCOc1ccc(/C=N/NC(=O)c2c(C)nc3ccc(Cl)cn23)cc1	11*	-70	15	-40
Cc1ccc(-c2n[nH]c(=S)n2/N=C/C=C\c2ccccc2[N+](=O)[O-])cc1	-4	-13	3	9
COc1ccc(CN2c3c(Br)cccc3C(=O)CS2(=O)=O)cc1	-5	11	-2	17*
CCOc1ccccc1NC(=S)N1C2CCC1CC(NC(=O)NC13CC4CC(CC(C4)C1)C3)C2 (stereo not drawn)	2	6	-1	-9
CCC1C(=O)NCCN1C(=O)c1ccccc1OC1CCN(S(C)(=O)=O)CC1 (stereo not drawn)	1	16	-3	-4
CCN(CC)c1ccc(C(=O)O)cc1	0	12	-2	-21
SMILES	HTR5A ag	OPRM1-OPRD1 inv	OPRM1-OPRD1 ag	HTR5A inv ag
Cc1[nH]n(-c2ccccc2)c(=O)c1C=NCCc1ccccc1	2	12	-2	-1
Cc1c(C)c2ccc(OCC(=O)Nc3ccc(N4CCC(C)CC4)cc3)cc2oc1=O	5	-19	4	6
CCCCN1CCC(=O)NC1=O	1	17	-3	-6
Cc1cccc(-c2ncc(CN3CCN(CC(C)C)C(CCO)C3)cn2)c1 (stereo not drawn)	-1	-4	1	1
CC(=O)N(C(C)=O)N1C(=O)c2cccc3c(N4CCOCC4)ccc(c23)C1=O	11*	15	-3	-30
Cc1noc(C)c1COC(=O)c1ccc2c(c1)S(=O)(=O)c1ccccc1C2=O	10*	-39	7	-34
CC(C)c1cc(C(=O)N2CCCC(N3CCN(c4ccc(F)cc4)CC3)C2)n(C)n1 (stereo not drawn)	10*	16	-3	-5
CC(=O)Nc1cc(OC(C)=O)c2nonc2c1OC(C)=O	10	-134	23*	-11
COc1ccc(N=CC2=C(O)CC(c3ccccc3)CC2=O)c(OC)c1 (stereo not drawn)	-2	13	-3	-6
Cn1c(=NC(=O)CCl)sc2ccccc21	57*	-274	47*	-78
O=C(CSc1cccc[n+]1[O-])c1ccc(Cl)s1	13*	10	-2	34
O=C(c1cccs1)c1no[n+]([O-])c1C(=O)c1cccs1	3	-2	0	-9
COc1cc(C(=O)O/N=C2\C=CC(=O)C=C2C)cc(OC)c1OC	2	-11	2	-6
O=c1[nH]c(=S)[nH]nc1Cc1ccc(Cl)c(Cl)c1	-1	19	-4	3
Cc1cc(C(=O)NN)c2cc(Br)ccc2n1	13*	-4	1	-41
C(=N\Nc1nc(Nc2ccccc2)nc(Nc2ccccc2)n1)/c1cccnc1	-4	-14	3	8
O=[N+]([O-])c1ccc2[nH]ncc2c1	12*	11	-2	-34
COc1ccc(C)cc1NC(=O)CSc1nnc(-c2cc3cccc(OC)c3o2)n1N	13*	9	-2	3
COc1ccc2c(c1)CC/C2=N\OC(=O)c1ccccc1C	5	-11	2	-3
COc1ccc(-c2sc3ccccc3c2-c2ccc(OCCN(C)C)cc2)cc1	14*	-66	12	-52
Clc1ccc2c(N/N=C/c3cccc(Br)c3)ccnc2c1	9	-35	6	-11
CCn1c(C)nc2cc(C(=O)N/N=C/c3ccc(O)cc3)ccc21	8	4	-1	2
CCCOC(=O)c1ccc(NC(=O)/C=C/c2cccs2)cc1	11*	-26	5	13
NC(=O)c1c(NC(=O)CSc2nnc(Cc3ccccc3)n2Cc2ccco2)sc2c1CCC2	3	-1	0	-11
Cc1ccc(C)c(C(=O)CN2Cc3ccccc3C2=O)c1	-2	14	-3	21
Cc1cccc(NS(=O)(=O)c2cccc3cccnc23)n1	13*	0	0	-40
Cc1c([N+](=O)[O-])cc(C(=O)Nc2ccc3ncccc3c2)cc1[N+](=O)[O-]	9.5*	-40	8	-36
CCn1c(C)nc2cc(C(=O)N/N=C/c3ccc(O)c(O)c3O)ccc21	13*	-49	8	-32
CCc1nnc(NS(=O)(=O)c2ccc(NS(=O)(=O)c3ccccc3[N+](=O)[O-])cc2)s1	0	8	-2	-1
C=CC[C@@H](Cc1ccc(F)cc1)C(=O)OC[C@@H]1CCCN1C(=O)[C@H](CC=C)CC(=O)N[C@H](CO)Cc1ccccc1	2	-35	6	-4

Source: PubChem (The Scripps Research Institute Molecular Screening Center)
